Lassa entry inh: blocks Lassa virus binding to or entry into cells; 1.2% of 300,000 active; Lassa virus pseudotype entry inhibition, cell reporter; AID 540256; Potency, µM (highest dose often 37.9 µM), for inactives: at the top dose activity change, negative = inhibition, most hits filed as inhibitors; calls by dose curve; tested in HEK293 cells; note: potency is the fitted concentration of half-maximal effect; % is set by controls: 0 for no effect and ±100 for the full control effect; nearly all actives have a fitted effect of over 50% in size
Shiga toxin inh: inhibitors of Shiga toxin in Vero cells; inhibition, % at 38.7 µM; AID 2315; 9.2% of 290,000 active; Vero cells, Shiga toxin protein synthesis inhibition reporter; in the data active = inhibition mostly above about 28%, no sharp cut-off; inactive = mostly below about 43%; note: 0% is about no effect
CHX counter: counter-screen hit for Shiga toxin inhibitors, cycloheximide; cell reporter, cycloheximide protein synthesis inhibition counterscreen; max response, %; 12% of 300,000 active; AID 2314; in the data active = max response mostly above about 13%, no sharp cut-off; inactive = mostly below about 14%; note: read at 38.3 µM for the half of the compounds with a filed dose; 0% is about no effect
MARV entry inh: Marburg virus entry inhibition; Marburg virus pseudotyped entry inhibition, cell reporter; Potency, µM (doses to about 37.8 µM), without a hit: at the highest dose activity change, negative = inhibition, actives largely listed as inhibitors; 1.8% of 300,000 active; AID 540276; calls by dose curve; tested in HEK293 cells; note: potency is the fitted concentration of half-maximal effect; % is set by controls: 0 for no effect and ±100 for the full control effect
AMA1-RON2 inh: AMA1-RON2 (P. falciparum) interaction inhibition; AlphaScreen AMA1-biotinylated RON2 peptide binding; Potency, µM (highest dose often 58.2 µM), for inactives: at the highest dose activity change, negative = inhibition, hits mostly inhibitors; 0.2% of 360,000 active; active = well fitted inhibition curve with a large enough effect; inconclusive = small, poorly fitted or top-dose-only effect; inactive = no such curve, though single readings can be large or run the other way;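 note: potency is the fitted concentration of half-maximal effect; 0% = vehicle wells and -100% = peptide control; nearly all actives have a fitted effect of over 45% in size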
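AMA1 (3D7) with his tag at 25 nM final met compounds first, then biotinylated RON2 peptide at 25 nM; detection used donor plus acceptor beads, 10 µg/mL apiece, read by AlphaScreen after 30 min at room temperature.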
Starred values were filed as active, the others as inactive; i = inactive; ? = inconclusive; / = not tested or not shown; [ ] = dose if it differs, or a comment. The entries come from a sample that favours hits as a whole.

SMILES	Lassa entry inh	Shiga toxin inh	CHX counter	MARV entry inh	AMA1-RON2 inh
CCn1c(CNC(=O)c2ccccc2F)cc2ccccc21	-26%	142*	24*	-4%	23%
O=Cc1c[nH]c2ccc(C(=O)c3ccccc3)cc12	-19%	/	32*	?	-5%
COc1ccc(C(=O)c2ccc(Cl)cc2)c(OC)c1OC	?	/	/	16%	-23%
Cc1cc(/C=C2\C(=O)NN(c3ccccc3)C2=O)c(C)n1-c1ccccc1O	/	46*	34*	/	-5%
COC(=O)c1sc2ccccc2c1C(=O)OC	-19%[14.3 µM]	-7	6	10%	-4%
N#C/C(=C\c1cn(-c2ccccc2)nc1-c1ccccc1)S(=O)(=O)c1ccccc1	8%	2	-1	10%	-8%
CC12C=C(C=Cc3ccc(C(F)(F)F)cc3)C(C)(C1)C(c1ccc(C(F)(F)F)cc1)CC2=O (stereo unspecified)	/	/	/	6%[14.2 µM]	/
CCc1ccc(CNC(=O)CCCN2C(=O)CCn3nc(-c4cccn4C)cc32)cc1	22%[46.1 µM]	/	/	/	/
O=C(Nn1cnnc1)c1ccc(Cl)cc1	/	-1	2	/	-5%
Cc1cccc(C(=O)Oc2ccc(/C=N/NC(=O)c3ccc(O)cc3)cc2)c1	?	29	25*	2%	24%
CCCn1c(CCC(=O)Nc2ccccc2Cc2ccccc2)nc2cc(S(=O)(=O)N3CCOCC3)ccc21	?	-13	-2	13µM*	8%
COc1ccc([C@]23Cc4ccccc4C(O2)C2=C(O3)C(=O)c3ccccc3C2=O)cc1	/	i	19*	/	/
CC12CCC(C)(O1)C1C(=O)N(c3nccs3)C(=O)C12 (stereo unspecified)	7%[46.1 µM]	/	/	3%[46.1 µM]	3%
Cc1cnc(NC(=O)C2COc3ccccc3O2)s1 (stereo unspecified)	?	39	13	7.9µM*	-7%
CCOC(=O)c1nnc2c(-c3ccc(Cl)cc3)c(C)nn2c1N	?	/	/	16%[46.1 µM]	/
O=c1c(-c2ccccc2)n[nH]c2ccccc12	-28%	72*	74*	-25%[46.1 µM]	2%
CC(C)=NOc1cc(NC(=O)CCl)cc([N+](=O)[O-])c1	18µM*	-5	-4	23µM*	-3%
CC(C)c1nnc(NC(=O)C2CCCN2C(=O)Nc2cccc(Cl)c2)s1 (stereo unspecified)	0%[46.1 µM]	-2	-3	-8%[46.1 µM]	2%
O=C1C=C(N2CCCCCC2)C(=O)N1c1ccc(Cl)cc1	?	176*	62*	?	86%
CCOC(=O)c1c(C)[nH]c2cc(Br)c(O)cc12	0%	65*	38*	3%	10%
Cc1ccccc1NC(=O)Nc1nnc(N2CCCCCC2)s1	-26%[46.1 µM]	/	/	-12%[46.1 µM]	/
O=C(COc1ccc2c(c1)OCO2)Nc1nncs1	7%[46.1 µM]	33	18*	-4%[46.1 µM]	-13%
O=C(Nc1csc([N+](=O)[O-])c1)Nc1c(Cl)cccc1Cl	/	-13	1	/	-6%
COc1ccc(N(C(=O)COc2ccc(Br)cc2)S(=O)(=O)c2ccc(C)cc2)cc1	-10%[46.1 µM]	/	/	/	/
Cc1nc(N)sc1-c1csc(Nc2ccc(Cl)cn2)n1	-9%	48*	24*	?	6%
SMILES	Lassa entry inh	Shiga toxin inh	CHX counter	MARV entry inh	AMA1-RON2 inh
O=C(NCCCCc1ccccc1)c1ccc(Br)o1	-7%	15	18*	3%	4%
COc1ccc(/C=C2\SC(=S)N(CCC(=O)Nc3cccc(O)c3)C2=O)cc1OC	11%[46.1 µM]	15	1	18%[46.1 µM]	-4%
COc1ccc(C)cc1Nc1n[n+](-c2ccccc2)c(-c2ccc(SC)cc2)s1	/	52*	42*	/	-13%
O=C(CN1CC(=O)Oc2ccccc21)OCC(=O)c1cccc(Br)c1	-3%	55	18*	7%	49%
CC1CCOC(c2coc3ccccc3c2=O)O1 (stereo unspecified)	?	54*	59*	?	-5%
COc1cc(N)c(Cl)cc1C(=O)OCC(=O)NC(=O)NCc1ccco1	-30%	/	/	0%	-8%
COc1ccccc1NC(=S)NC(NC(=O)CC(C)C)C(Cl)(Cl)Cl (stereo unspecified)	/	-7	7	/	-7%
Cc1cc(C)cc(-c2nc(-c3ccncc3)no2)c1	/	65	11*	/	5%
CCc1nn2c(=O)cc(COC(=O)c3ccccc3NC(=O)COc3ccc(C)c(C)c3)nc2s1	-3%[46.1 µM]	/	/	/	/
CC(C)(C)c1csc(NC(=O)Nc2ccccc2)n1	?	72*	51*	?	-12%
CCN(CC)S(=O)(=O)c1ccc2oc(SCC(=O)NC3CC3)nc2c1	-2%	-11	2	5%	4%
NC(=S)N/N=C/c1ccccc1OCCSc1ccc(Cl)cc1	3.7µM*	13	5	?	36%

Screens from PubChem BioAssay.
